High-throughput results from PubChem BioAssay.
SW480 rereplic: induces DNA re-replication in SW480 colon adenocarcinoma cells. AID 624297. Potency, µM (top dose mostly 46.1 µM), for the others: at the highest dose re-replication activation, most hits filed as activators. 340,000 compounds, 1.8% hits. SW480 DNA re-replication, Hoechst DNA content imaging, 48 h; note: % of control where 0% means no effect; nearly all actives have a fitted effect of over 55% in size
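Image-based read-out: total Hoechst fluorescence of nuclei (405 nm excitation, 500-530 nm emission), with hits raising the fraction of high-intensity nuclei. SW480 colon cells incubated 48 hr with compounds at 37 C.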
HT1080 IDH1KD tx: kills HT-1080 cells with IDH1 knockdown; HT-1080 IDH1 knockdown viability, ATP luminescence, 48 h; AID 686971; Potency, µM (titrated, usually from 46.1 µM), for inactives: at the highest dose activity, negative = toxicity, hits mostly cytotoxic; 360,000 compounds, 2% hits;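 note: 0% = DMSO wells and -100% = cell-free medium wells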
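Using the IDH1-knockdown HT-1080 line run in the same batch and compound series as the NT line, viability after 48 h at 37 °C was determined by CellTiter-Glo luminescence and expressed as % activity.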
HT1080-NT tox: kills 2HG-producing HT-1080-NT fibrosarcoma cells; HT-1080-NT fibrosarcoma viability, CellTiter-Glo ATP luminescence, 48 h; Potency, µM (series often up to 46.1 µM), for the others: at the top dose activity, negative = less viability, hits mostly cytotoxic; 360,000 compounds, 1.6% hits; AID 686970;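 note: NT is the 2HG producing partner of a matched IDH1 knockdown line; 0% = DMSO-treated cells and -100% = media-only wells without cells; nearly all actives have a fitted effect of over 55% in size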
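Luminescent CellTiter-Glo readout after 48 hours of compound exposure at 37 degrees C defined viability of HT-1080-NT cells. Activity was normalized to DMSO wells and cell-free media wells; concentration-response curves were fitted and assigned curve classes.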
KB-V1 cytotox: KB-V1 MDR subline cytotoxicity; KB-V1 MDR cells viability, CellTiter-Glo, 72 h; Potency, µM (top dose mostly 46.1 µM), most hits filed as cytotoxic; 400,000 compounds, 3.4% hits; note: % is set by controls: 0 for no effect and ±100 for the full control effect; nearly all actives have a fitted effect of over 60% in size
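Compound-treated KB-V1 multidrug-resistant cells, 72 h, 37 degrees C; viability by CellTiter-Glo. Fitted qHTS curves give the values.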
KB-3-1 tox: KB-3-1 parental cell cytotoxicity; AID 1347075; 400,000 compounds, 1.4% hits; KB-3-1 viability, CellTiter-Glo ATP luminescence, 72 h; Potency, µM (top dose mostly 46.1 µM), hits mostly cytotoxic; note: % is set by controls: 0 for no effect and ±100 for the full control effect; nearly all actives have a fitted effect of over 60% in size
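Here the drug-naive KB-3-1 line serves as comparator for MDR sub-line selectivity; cells received compound titrations, 72 h at 37 °C, then CellTiter-Glo readout.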
MCF10A rereplic: induces DNA re-replication in MCF 10a normal breast cells | MCF 10A DNA re-replication, Hoechst nuclear intensity, 48 h | AID 624296 | 350,000 compounds, 2.9% hits | Potency, µM (titrated, usually from 46.1 µM), for the others: top-dose activity, positive = re-replication, most hits filed as activators; note: % of control where 0% means no effect; nearly all actives have a fitted effect of over 50% in size
Active calls of the source: *; i = inactive; ? = inconclusive; · = no result given; [ ] = dose if it differs, or a comment. Rows were chosen to be rich in hits. Some 7.9% of all compounds tested hit in one or more screens of this group. Calls come from the whole dose curve; as a rule, active = well fitted curve in the direction sought with a large enough effect; inconclusive = small, poorly fitted or top-dose-only effect, or another doubt; inactive = no such curve, though single readings can be large; an effect the other way counts as inactive or inconclusive. Potency is the fitted concentration of half-maximal effect.

SMILES | SW480 rereplic | HT1080 IDH1KD tx | HT1080-NT tox | KB-V1 cytotox | KB-3-1 tox | MCF10A rereplic
COc1ccc(N/C=C\C(=O)c2ccc(Br)cc2)cc1OC | 0% | 13% | 21% | i | i | 0%
Cc1ccc(NC(=O)C(C)Oc2ccccc2)cc1S(=O)(=O)N1CCCCCC1 (stereo not given) | -1% | -18% | -15% | i | i | 13%
COc1cc(OC)c(C(=O)N2CCN(c3ccccn3)CC2)cc1OC | -45% | 2% | -2% | i | i | -1%
CCCCn1c(N)c(N(CCOC)C(=O)c2cccc(S(=O)(=O)N3CCCCCC3)c2)c(=O)[nH]c1=O | -6% | 17% | 14% | i | i | 4%
CN(C)S(=O)(=O)c1ccc(Cl)c(NC(=O)CSc2nc3c(cc2C#N)C(=O)CCC3)c1 | 2.6µM* | -6% | 10% | 10µM* | i | ?
COc1ccc(NC(=S)N(CCC(C)C)C2CCN(C(C)C)CC2)cc1Cl | 21µM* | -13% | -19% | i | i | ?
Cc1ccc(NC(=O)c2ccc(NCCc3ccccc3)c([N+](=O)[O-])c2)cc1F | 4% | 4% | -2% | i | ? | 18µM*
O=S(=O)(c1ccccc1)N1CCN(CCOc2ccc(F)cc2)CC1 | · | -2% | -1% | ? | i | ·
CCc1ccc(NC(=S)NC2CC3CCCC(C2)N3Cc2ccccc2)cc1 (stereo not given) | -82% | -5% | -8% | i | i | ?
COc1cc2c3nnc(-c4ccc(F)cc4)c-3cn(Cc3ccc(C)cc3)c2cc1OC | 1% | -14% | -1% | i | ? | ?
C/C(O)=C(\C#N)P(=O)(c1ccccc1)c1ccccc1 | -6% | 5% | 0% | i | i | -4%
Cc1ccccc1N1C(=O)CC(Sc2nnc(-c3ccccc3)o2)C1=O (stereo not given) | 16µM* | ? | ? | i | i | ?
O=C(O)C1=C[C@H](c2csc3ccccc23)C[C@H](OCc2ccc(CO)cc2)O1 | -1% | 5% | 0% | i | i | 9%
O=C1c2c(-c3ccc(Br)cc3)noc2CCN1Cc1cn(C2CCCC2)nn1 | · | ? | -21% | 21µM* | ? | ·
CCn1c(=O)cc(SCC(=O)N2CCN(c3ccccc3OC)CC2)c2ccccc21 | 0% | ? | -4% | 8.2µM* | i | 8%
CCN(CC)S(=O)(=O)c1ccc2c(c1)N(CC(=O)N1CCN(c3cc(Cl)ccc3C)CC1)C(=O)CO2 | · | · | · | i | i | ·
Cc1ccc(/C=C(\C#N)c2nc(-c3ccc(-c4ccccc4)cc3)cs2)cc1 | · | · | · | ? | i | ·
C[n+]1cc2c3c(ccc2c2ccc4cc5c(cc4c21)OCO5)OCO3 | -2% | 1.4µM* | 2.5µM* | · | · | 17%
NC(=NCc1ccccc1)C(N=Nc1ccccc1)C(=O)NCc1ccccc1 (stereo not given) | -6% | -12% | 0% | i | i | 9%
O=c1cc(O)n(-c2ccccc2)c(=S)[nH]1 | -19% | 11% | 4% | i | i | -5%[9.22 µM]
Cn1c(-c2ccc(C=O)s2)nc2c3ccccc3c3ccccc3c21 | ? | -10% | -4% | ? | ? | 10µM*
COc1ccc(NC(=O)CN2C(=O)C(C)Oc3ccc(C)cc32)cc1 (stereo not given) | ? | 21µM* | ? | i | i | 16%
CN(C)CCCNc1cc(Cl)c(S(=O)(=O)N2CCCCC2)cc1C(=O)O | -3% | -3% | 5% | i | i | 2.6µM*
COc1cc2c(cc1OC)C(c1ccc(O)cc1)NCC2 (stereo not given) | -2% | 7% | 0% | i | i | 0%
